# Assay outcomes: PubChem BioAssay, Center for Chemical Genomics, University of Michigan
# Only a selection was taken, and hits are over-represented in it overall.
# Dicer inh = inhibitors of Dicer pre-microRNA processing, primary screen, biochemical, cat-ELCCA, chemiluminescence | z-score at 25 µM | cat-ELCCA pre-miR-21 Dicer processing; hits give high values | hit rate 6% among 47,000 | AID 1347074, 2019; in the data active = z-score above about 3, passing the limit was not always enough;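 note: plate controls were vehicle for no effect and no enzyme for full effect; higher signal means more uncleaved substrate so more Dicer inhibition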
# Numbers without * were called inactive.
SMILES,Dicer inh
O=c1c(N2CCCCC2)c(N2CCCCC2)c1=O,7.3*
CCOc1cc(CN2CCN(CC3CC4C=CC3C4)CC2)ccc1OC (centres undefined),-0.53
O=C(Nc1ccccc1Sc1nccc(C(F)(F)F)n1)c1ccc(Cl)cc1,-2
O=c1oc2c(Br)cc(NS(=O)(=O)c3ccc(Cl)cc3)cc2s1,13*
COc1cc2c(cc1OC)C(C)N(S(=O)(=O)c1sc3ccc(Cl)cc3c1C)CC2 (centres undefined),-0.62
Cc1cc([N+](=O)[O-])nn1CC(=O)Nc1ccccn1,-0.84
CN1C(=S)NNC(=O)c2cc(Cl)ccc21,-0.13
CCOC(=O)NC(=S)Nc1sc2c(c1C(=O)OCC)CCCC2,-1.4
Cc1ccc2nc(-c3cc4ccccc4o3)oc(=O)c2c1,-0.92
Cc1ccc(S(=O)(=O)NC(=O)Nc2ccc(CC#N)cc2)cc1,-0.44
COc1ccc(/C(O)=C2\C(=O)C(=O)N(c3nnc(C)s3)C2c2ccc(F)cc2)cc1 (centres undefined),0.32
CC(C)(C)OC(=O)N1Cc2ccccc2C[C@H]1C(=O)NCCN1CCOCC1,59
COc1ccc(C2Nc3ccc(Br)cc3C(c3ccccc3)N2CC(=O)O)cc1 (centres undefined),0.57
CCOC(=O)C(NC(=O)c1cccnc1SC)C(=O)OCC,-0.44
COc1ccc(-c2nnc(SCc3ccccc3Cl)o2)cc1,-0.69
CN(C)c1c(F)cc(/C(N)=N/O)cc1F,0.46
Cc1ccc(-c2csc(=N)n2-c2ccc(Cl)cc2)cc1,-0.32
O=c1c2ccccc2nc2sc3ccc(Cl)cc3n12,-0.07
CCOC(=O)c1ccc(N=C(N)SCc2ccccc2)cc1,2.2
COc1ccc(Oc2coc3cc(OC(=O)c4ccc(F)cc4)ccc3c2=O)cc1,0.4
CCOC(=O)C1=C(N)Oc2ccc3ccccc3c2C1c1cccc(O)c1 (centres undefined),3.5*
Oc1ccccc1-c1nc(-c2ccccc2)no1,0.04
O=C(c1nc2ncccn2n1)N1CCc2ccccc2C1,2
CC(=O)Nc1ccc(S(=O)(=O)Nc2nc(C)cc(C)n2)cc1,-1.6
O=C(CN1C2=NCCCN2c2ccccc21)c1ccc2c(c1)OCO2,0.97
SMILES,Dicer inh
Cc1ccc(S(=O)(=O)NC(=O)Nc2cc(C)on2)cc1,-0.09
O=C(NC(=S)NCc1ccncc1)c1ccccc1,3.4*
COc1ccccc1C1Nc2ccccc2-c2nnc(SC)nc2O1 (centres undefined),-0.54
CCOC(=O)c1c(NC(=O)Cn2nc(C(F)(F)F)c3c2CCC3)sc2c1CCCC2,0.11
COCCN1C(=O)C(=O)/C(=C(\O)c2ccc(OC)cc2)C12C(=O)N(C)c1ccccc12 (centres undefined),-0.25
Cc1c2c(=O)n(-c3ccccc3)[nH]c2cc(=O)n1CCc1c[nH]c2ccccc12,3*
O=C(Nc1ccncc1)c1cc(-c2ccc(Cl)cc2)oc1C(F)(F)F,1.6
CCOc1ccc2c(c1)C(=O)c1cc(OCC)ccc1-2,6.4
Cc1ccccc1NS(=O)(=O)c1cccc2c(N(C)C)cccc12,-0.66
COc1ccccc1N1C(=O)CC(N2CCN(c3ccc(F)cc3)CC2)C1=O (centres undefined),0.32
O=C(NC1CCSC1=O)c1ccc(-c2ccccc2)cc1 (centres undefined),-1.8
CSc1nc(COc2ccccc2Cl)nc(N)c1C#N,-2.1
O=C(c1cccs1)N1CCc2ccccc2C1,3.7*
c1ccc2c(c1)CCN2Cn1nnc2ccccc21,4.4*
CCOC(=O)CC(=O)CSc1nc(C)c(C)c(C)c1C#N,0.68
COC(=O)c1sccc1N/N=C(\C#N)S(C)(=O)=O,1.1
O=C(CCC(=O)OCC(=O)c1cccs1)Nc1cccc2cccnc12,4.3*
O=C(N/N=C/c1cc([N+](=O)[O-])ccc1N1CCCC1)c1ccccc1,-0.89
COc1cccc(OC)c1NC(=O)NC(=O)c1c(OC)c(Br)cc([N+](=O)[O-])c1OC,8.8
CCOC(=O)c1c(C)csc1NC(=O)CSc1ccc(Cl)cc1,0.16
O=C1c2oc3ccc(F)cc3c(=O)c2C(c2cccc(O)c2)N1Cc1ccc2c(c1)OCO2 (centres undefined),0.33
O=c1c2nnn(Cc3ccccc3Cl)c2ncn1Cc1ccc([N+](=O)[O-])cc1,1.6
CC1=C(C(=O)Nc2ccccc2)S(=O)CCO1 (centres undefined),3.3*
O=c1sc2ccccc2n1CCCOc1ccc(Cl)cc1,-0.31
CC1=NN(c2ccccc2)C(=O)/C1=C1/SC(C(=O)c2ccccc2)=NN1c1ccc(Cl)cc1,-1.2
SMILES,Dicer inh
Cc1ccc(C(=O)CSCC(=O)c2ccc(C)cc2)cc1,-1.9
Cc1ccccc1C1CC(=O)c2c(ccc3ccccc23)N1 (centres undefined),2
COc1ccc2sc(C(=O)O)c(Br)c2c1,4.3*
O=C(O)c1c(-c2ccccc2)c(-c2ccccc2)n[nH]c1=O,-1.1
CCc1cccc(C)c1NC(=O)NNC(=O)Cc1nc(-c2ccccc2)sc1C,2.6
OCc1ccccc1CN1CCCCC1,0.76
N#Cc1cnc(SCc2ccc(Cl)cc2)nc1N,0.28
Cc1ccc(N2C(=O)SC(Nc3ccc(C(=O)O)cc3)C2=O)cc1 (centres undefined),5.4*
COc1c(Br)csc1C(=O)Nc1cccc(C(F)(F)F)c1,0.56
O=C(NCC1NCCc2ccccc21)C1CCCCC1 (centres undefined),1.5
Cc1cc(=O)oc(C)c1C(=O)OCC(=O)c1ccc(Br)cc1,5*
COC(=O)c1ccc(Cl)cc1N(Cc1ccccc1)S(C)(=O)=O,-0.46
Cc1ccc2nc(C)cc(N3CCOCC3)c2c1,4.4*
Cc1cc(C)n(-c2ccc(Sc3ccc(Cl)cc3)nn2)n1,-2
O=S(=O)(Nc1ccc(OCc2ccccc2)cc1)c1ccc2c(c1)OCCO2,3.4*
COC(=O)c1cc(OC)c(OC)cc1NC(=O)C(C)(C)C,2.2
COC(=O)C1=C(C)NC2=C(C(=O)CC(C)(C)C2)C1c1ccc(SC)cc1 (centres undefined),1.7
O=C(CC1(O)C(=O)N(CCc2ccccc2)c2ccc(Br)cc21)c1ccccn1 (centres undefined),1.1
COc1cc(OC)cc(N2C(=O)C3CC=C(C)CC3C2=O)c1 (centres undefined),-2.2
CC(Nc1nc2ccccc2n1C)c1cc(Cl)ccc1O (centres undefined),0.18
COc1ccc(S(=O)(=O)N2CCN(C)CC2)c2ccccc12,6.1*
CC(C)S(=O)(=O)c1csc(NC(=O)Nc2ccc(C(F)(F)F)cc2)c1,2.2
CCOC(=O)c1sc(S(C)=O)c2c1CC(c1ccccc1)CC2=O (centres undefined),1.6
